Experimental data: PubChem BioAssay AID602292 (National Center for Advancing Translational Sciences (NCATS), 2012)
About 380 (29%) of roughly 1,300 compounds were called active. Another 37% or so got no clear call; they are omitted. Calls come from the whole dose curve; as a rule, active = well fitted inhibition curve with a large enough effect; inconclusive = small, poorly fitted or top-dose-only effect; inactive = flat fitted curve, though single readings scatter. This is one part of the list.

Target: Thyrotropin receptor (Homo sapiens) (UniProt P16473)
Assay: qHTS for antagonists of the Thyroid Stimulation Hormone Receptor: Hit Validation in Primary Screen; note: nearly all actives have a fitted effect of over 80% in size;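 for activity change, negative = inhibition: cells stimulated with TSH at EC80 of 4 nM during compound exposure; cAMP by competitive HTRF where cellular cAMP lowers the 665 nm FRET signal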
Details: TSHR-expressing cells, cAMP antagonist mode; series mostly up to 58 µM; activity change, negative = inhibition: at the top concentration
Method in brief: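 Competitive HTRF detected cAMP in lysates of TSHR cells, read 30 minutes after antibody and d2 addition at room temperature. Before lysis, cells had 2 hours at 37 deg C with compound plus EC80 TSH, 4nM final.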
% is set by controls: 0 for no effect and ±100 for the full control effect; potency is the fitted concentration of half-maximal effect.

Thyrotropin receptor (Homo sapiens), sequence (P16473 whole entry, looked up): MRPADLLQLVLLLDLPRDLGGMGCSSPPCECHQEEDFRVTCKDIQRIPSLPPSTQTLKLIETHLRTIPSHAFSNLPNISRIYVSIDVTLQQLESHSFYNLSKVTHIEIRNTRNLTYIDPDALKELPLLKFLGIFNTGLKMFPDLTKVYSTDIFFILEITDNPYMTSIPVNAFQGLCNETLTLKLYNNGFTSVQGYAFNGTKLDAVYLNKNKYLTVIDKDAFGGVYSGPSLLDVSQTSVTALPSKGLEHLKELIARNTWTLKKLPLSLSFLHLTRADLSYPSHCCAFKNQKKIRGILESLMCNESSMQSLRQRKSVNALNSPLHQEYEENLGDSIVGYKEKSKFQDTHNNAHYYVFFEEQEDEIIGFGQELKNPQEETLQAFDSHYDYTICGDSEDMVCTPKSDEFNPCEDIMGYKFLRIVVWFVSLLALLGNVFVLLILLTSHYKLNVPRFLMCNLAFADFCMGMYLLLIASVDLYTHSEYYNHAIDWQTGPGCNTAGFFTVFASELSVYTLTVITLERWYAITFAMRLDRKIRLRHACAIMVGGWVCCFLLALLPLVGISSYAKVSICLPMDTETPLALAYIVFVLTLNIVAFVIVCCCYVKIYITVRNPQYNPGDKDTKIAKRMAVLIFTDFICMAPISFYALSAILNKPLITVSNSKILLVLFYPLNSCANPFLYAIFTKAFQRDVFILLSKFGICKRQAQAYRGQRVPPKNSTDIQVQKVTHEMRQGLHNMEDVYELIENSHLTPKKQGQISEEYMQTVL

Potency, active:
Clc1ccccc1CN(Cc1ccccc1)c1ncnc2nc[nH]c12 26.9 µM
Cc1ccc(C(=O)N2c3ccccc3N(Cc3ccccc3)C(=O)C2(C)C)cc1 16.9 µM
Cc1c(N=Nc2c(-c3ccc([N+](=O)[O-])cc3)[nH]n(C(N)=S)c2=O)cccc1[N+](=O)[O-] 3.79 µM
Cc1ccc(NC(=O)Nc2ccc3c(c2)N(C)C(=O)CS3)cc1C 30.1 µM
O=C(Nc1cccc(Cl)c1)Nc1ccc(Br)cc1F 21.3 µM
O=[N+]([O-])c1ccc(Sc2cccc[n+]2[O-])c2nonc12 8.49 µM
O=[N+]([O-])c1ccc(NC(=S)NCCc2ccc(F)cc2)cc1 9.53 µM
COc1cccc(CN(C)C(=O)c2ccc(Oc3ccccc3)cc2)c1OC 37.9 µM
O=C(NCc1cccc(Cl)c1)c1cc(COc2ccc3ncccc3c2)on1 9.53 µM
O=C(COc1cccc2ccccc12)Nc1ccc(Cl)cc1C(=O)O 4.78 µM
CCCCNc1c(-c2cccc(-c3ccc(OC)cc3)c2)nc2ccc(C)cn12 37.9 µM
Cc1[nH]n(-c2ccccc2)c(=O)c1N=Nc1c(O)cc(S(=O)(=O)N(C)C)c2ccccc12 8.49 µM
COc1cc([N+](=O)[O-])cc(/C=C2/SC(=S)N(Cc3ccccc3)C2=O)c1O 10.7 µM
Cc1cc(C(=O)COC(=O)c2ccc(O)cc2O)c(C)n1-c1ccccc1 23.9 µM
CCOC(=O)COc1ccc(Br)cc1/C=C/c1[nH]c(=O)[nH]c(=O)c1[N+](=O)[O-] 23.9 µM
O=C1C=CC(=O)N1CCCCCCN1C(=O)C=CC1=O 37.9 µM
Cc1ccc(-c2nc3ccc(C(=O)O)cc3nc2-c2ccc(C)cc2)cc1 23.9 µM
Cc1cc2c(NCCc3ccccc3)ncnc2s1 23.9 µM
CCCCCc1c2c(cc(O)c1C(=O)O)OC(=O)c1c(cc(OC)cc1C(=O)CCCC)O2 33.8 µM
Cc1cc(C)c(S(=O)(=O)c2c(C)cccc2C)c(Cl)n1 23.9 µM
N#Cc1c(SCc2c(Cl)cccc2Cl)nc(N)[nH]c1=S 19 µM
CCCCCC/C(C)=C1/SC(=S)NC1=O 30.1 µM
COc1cccc(CN(C)C(=O)CNC(=O)c2ccc(-c3ccccc3)cc2)c1OC 26.9 µM
CN(C)S(=O)(=O)Oc1cccc(C(=O)Nc2ccc(Cl)c(Cl)c2)c1 26.9 µM
Cc1ccc(NC(=O)c2ccccc2NS(=O)(=O)c2ccc(F)cc2)cc1S(=O)(=O)N1CCCCC1 3.79 µM
CC(=O)Oc1c(I)cc(I)cc1C(=O)Nc1ccc(Cl)cc1 1.9 µM
Cc1ccccc1CS(=O)(=O)c1nnc([C@H](Cc2ccccc2)NC(=O)OC(C)(C)C)o1 37.9 µM
COC(=O)c1ccc(/C(O)=C(\C#N)c2nc3ccccc3s2)cc1 15.1 µM
Cc1ncsc1CCOC(=O)C1C2CC3CC(C2)CC1C3 (stereo not given) 30.1 µM
CCOc1ccccc1N1CCN(C(=O)CCCN2C(=O)c3cccc4cccc(c34)C2=O)CC1 30.1 µM
Cc1nnc(Sc2cc(NCCCO)c([N+](=O)[O-])c3nonc23)s1 33.8 µM
COc1ccc(-c2csc(/C(C#N)=C\c3ccc(O)c([N+](=O)[O-])c3)n2)cc1OC 1.9 µM
CCOC(=O)Cc1csc(NC(=O)COc2ccc(N(C)S(=O)(=O)c3cccs3)cc2)n1 23.9 µM
CC(C)(C)OC(=O)NCCCCCc1cn([C@@H](CO)C(=O)NCCCCCCCCCCC(=O)N2CCN(C(=O)OC(C)(C)C)CC2)nn1 16.9 µM
Cc1ccc(S(=O)(=O)/N=C2/NC(=O)/C(=C\c3cc(Br)cc(Br)c3O)S2)cc1 15.1 µM
COc1ccccc1C1CCN(c2cc(O)ccc2[N+](=O)[O-])CC1 37.9 µM
O=C(Nc1nnc(C(F)(F)F)s1)c1ccc(Br)s1 10.7 µM
CS(=O)(=O)c1ncc(Cl)c(C(=O)Nc2ccc3ccccc3c2)n1 30.1 µM
COc1ccccc1CNC(=O)CSc1nc(N)c(C#N)c(-c2cccs2)c1C#N 37.9 µM
CN(C)c1ccc(/C=C/c2ccc3c4ccccc4ccc3[n+]2-c2ccccc2)cc1 23.9 µM
O=C(COC(=O)c1ccccc1C(=O)c1ccc(Cl)c([N+](=O)[O-])c1)NC1CCCCCC1 23.9 µM
COc1cc(NC(=O)Cn2nc(C(F)(F)F)c(Br)c2C)cc([N+](=O)[O-])c1 26.9 µM
COc1ccc(CCNC(=O)c2ccc(Cl)c(S(=O)(=O)N3CCCCCC3)c2)cc1 16.9 µM
Cc1cc(NC(=O)c2cc(-c3ccco3)on2)nn1Cc1ccc(Cl)cc1 30.1 µM
O=c1cc(-c2ccccc2)nc2c(-c3ccccc3)c(C(F)(F)F)[nH]n12 6.01 µM
CC(C)(C)c1ccc(C(=O)CC(Sc2ccc(Cl)cc2)C(=O)O)cc1 (stereo not given) 37.9 µM
COC(=O)c1ccc(COc2cc(O)c3c(c2)OC(C)(C)CC3=O)cc1 30.1 µM

Activity change, negative = inhibition, inactive:
CCCC(=O)Nc1nnc(CCc2ccccc2)s1 -2.28%
CC1=N/C(=C\c2ccc([N+](=O)[O-])cc2)C(=O)N1c1ccc(Cl)cc1 -0.461%
COc1ccc(C2c3ccc(O)cc3Oc3ncn(Cc4ccco4)c(=N)c32)cc1 (stereo not given) -6.31%
Cc1c(C(=O)OC/C(O)=C(\C#N)c2nc3ccccc3[nH]2)oc2ccc(Br)cc12 -3.86%
O=C(NC(=S)Nc1ccc(C(=O)N2CCOCC2)cc1)c1ccc([N+](=O)[O-])cc1 -4.55%
COCCCn1c(=O)c2sccc2n(Cc2cccc(C)c2)c1=O -8.56%
NS(=O)(=O)c1ccc(CNC(=O)CCS(=O)(=O)Cc2ccccc2)cc1 -1.15%
CC(=O)N1c2ccc(S(=O)(=O)N3CCC(C(=O)NC(C)c4ccccc4)CC3)cc2CC1C (stereo not given) -5.24%
CC(C)COc1cccc(-c2cc(C(=O)Nc3ccon3)c3ccccc3n2)c1 -9.56%
Cc1sc2ncn(CC(=O)NCCCC(=O)NCc3ccc(F)cc3)c(=O)c2c1C -3%
C/C(=N\NC(=O)c1nnn(-c2nonc2N)c1-c1ccc(Cl)c(Cl)c1)c1ccncc1 -2.3%
CC(=O)N1CCc2cc(Br)cc(S(=O)(=O)N3CCC(C(=O)O)CC3)c21 -11.2%
O=C(CSc1ccc2nnc(CCNC(=O)c3ccccc3)n2n1)NCc1ccc(F)cc1 -0.864%
COC(=O)C1C(=O)NC(SC)=C(C#N)C1c1ccccc1 (stereo not given) -3.77%
CCOc1ccnc2c1c(=O)n(Cc1cc(OC)cc(OC)c1)c(=O)n2C -3.23%
CN(C)S(=O)(=O)N1CCN(c2ccnc3cc(Cl)ccc23)CC1 -7.84%
COC(=O)[C@H]1[C@H]2C[C@@H]3c4[nH]c5cc(OC)ccc5c4CCN3C[C@H]2C[C@@H](OC(=O)/C=C/c2cc(OC)c(OC)c(OC)c2)[C@@H]1OC -11.4%
CCCN1CCN(CCCNC(=O)Cn2nc(C)n3c(cc4cc(OC)ccc43)c2=O)CC1 -1.9%
Cc1ccc(S(=O)(=O)c2c(C(=O)c3ccccc3)cnc3cc4c(cc23)OCCO4)cc1 -10.4%
O=C(O)c1ccc(S(=O)(=O)N(Cc2ccccc2)Cc2ccccc2)cc1 -7.63%
O=C(N[C@H]1C/C=C\C(c2cccc(F)c2)N(Cc2ccccc2)C(=O)C1)OCC1c2ccccc2-c2ccccc21 (stereo not given in full) -5.96%
CC(C)(CNC(=O)C1c2ccccc2-c2ccccc21)N1CCOCC1 2.56%
CCc1cc(CNC(=O)CC2C(=O)NCCN2Cc2ccc(-c3ccccc3)cc2)on1 (stereo not given) -10.3%
Brc1ccc(-c2nnc(-c3cccc(Br)c3)o2)cc1 -6.14%
CC1=C(C(=O)N2CCCC(N3CCN(c4ccccc4C)CC3)C2)OCCO1 (stereo not given) -5.88%
O=C(COCc1cc(-c2cccs2)on1)NC1CCCCC1 -10.5%
COc1cccc(O)c1CN1CCC(C(=O)Nc2ccc(Oc3cccnc3)cc2)CC1 -8.53%
COc1cc(C(=S)N2CCCC2)ccc1OCc1ccc(C)cc1 -6.97%
CC(=O)C1=C(O)C(=O)N(c2ccc(O)cc2)C1c1cccc(F)c1 (stereo not given) -6.31%
COC(=O)c1ccc(NC(=O)c2ccccc2)o1 -9.82%
Cc1nn(S(=O)(=O)c2ccc(F)cc2)c(C)c1S(=O)(=O)N1CCOCC1 -8.56%
CC(=O)N1c2ccc(S(=O)(=O)N(C)CC(=O)N(C)Cc3ccccc3)cc2CC1C (stereo not given) -5.7%
COc1ccc(OC)c(C2=NOC(C(=O)NCC3CCCO3)C2)c1 (stereo not given) -3.8%
O=C(NN=C1CCCC1)c1cc(Cl)cc(Cl)c1O -9.28%
O=C(NCCc1ccccc1)c1cccnc1N1CCCCCC1 -6.11%
COc1ccc(-c2csc3ncn(Cc4ccccc4)c(=O)c23)cc1 -4.81%
Cc1ccc(S(=O)(=O)N2CCOCC2)cc1N/N=C(\C#N)c1nc2ccccc2[nH]1 -10.7%
O=C1OC(CC(=O)N(Cc2nnc(-c3ccc(Cl)cc3)o2)C2CC2)c2ccccc21 (stereo not given) -6.17%
CC1CCCC(NC(=O)CN2C(=O)COc3ccccc32)C1C (stereo not given) -7.14%
CCN(C(=O)CSc1nnc(CNc2cccc(OC)c2)n1C1CCCCC1)C1CCS(=O)(=O)C1 (stereo not given) -3.31%
COc1cc(C(=O)NCCNC(=O)c2cnccn2)cc(OC)c1OC -3.03%
COc1ccc(CC(=O)Oc2cc(C)ccc2C)cc1 -12.9%
COc1ccc(NC(=O)c2ccc3ccccc3n2)cc1S(=O)(=O)Nc1ccccc1Cl -2.39%
COc1ccc(NC(=O)Cn2nnc(C(=O)NCc3cccs3)c2N)c(OC)c1 -0.749%
O=C(Nc1cccc2ccccc12)c1ccccc1 -10.5%
COc1cccc(CNC(=O)CN2C(=O)CSc3ccc(S(=O)(=O)N4CCOCC4)cc32)c1 -5.82%
COc1ccc(/C=C/C(=O)N2CCN(C)CC2)cc1OC -1.93%
O=C(c1ccc2c(c1)N(Cc1ccccc1)C(=O)c1ccccc1S2)N1CCCC1 -8.9%
COC(CNC(=O)c1ccc(Cn2c(=S)[nH]c3cc4c(cc3c2=O)OCO4)cc1)OC -5.19%
COc1ccc(CNC(=O)C(C)OC(=O)c2cccs2)cc1 (stereo not given) 0.0864%
Cc1cc(OCc2cc(C(=O)NCc3csc(C(C)C)n3)no2)cc(C)c1Cl -20.8%
COC(=O)c1cc(-c2c[nH]c3ccccc23)n[nH]1 -11.6%
O=S(=O)(Nc1cccc(-c2ccc(N3CCCCCC3)nn2)c1)c1ccc(F)cc1 -6.89%
